# Rows were chosen to be rich in hits. Some 11% of all compounds tested hit in one or more screens of this group.
# RORg inh – qHTS for inhibitors of ROR gamma transcriptional activity; Nuclear receptor ROR-gamma (Mus musculus), P51450; Drosophila S2 Gal4-RORgamma UAS-luciferase reporter, 20 h; Potency, µM (series often up to 53.6 µM), inactives show at the highest dose activity change, negative = inhibition, usual class: inhibitors; 310,000 compounds, 5.4% hits; AID 2551, 2010; note: potency is the fitted concentration of half-maximal effect; % is set by controls: 0 for no effect and ±100 for the full control effect; nearly all actives have a fitted effect of over 60% in size
# Target sequence (P51450 whole entry, looked up, the tested form may be a part): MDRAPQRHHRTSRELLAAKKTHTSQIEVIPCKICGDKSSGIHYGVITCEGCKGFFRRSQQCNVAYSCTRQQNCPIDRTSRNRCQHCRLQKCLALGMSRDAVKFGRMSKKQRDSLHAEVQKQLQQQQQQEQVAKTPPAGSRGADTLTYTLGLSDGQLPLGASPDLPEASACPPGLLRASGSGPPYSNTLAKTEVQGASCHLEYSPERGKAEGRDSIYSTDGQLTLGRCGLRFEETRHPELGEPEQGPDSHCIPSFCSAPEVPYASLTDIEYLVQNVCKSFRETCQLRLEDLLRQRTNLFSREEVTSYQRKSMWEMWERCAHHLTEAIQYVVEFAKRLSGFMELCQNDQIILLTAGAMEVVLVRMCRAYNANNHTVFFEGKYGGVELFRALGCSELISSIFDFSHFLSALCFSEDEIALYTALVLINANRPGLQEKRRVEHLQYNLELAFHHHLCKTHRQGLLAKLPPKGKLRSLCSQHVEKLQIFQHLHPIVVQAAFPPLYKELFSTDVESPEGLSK
#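 Schneider cells (Drosophila), stable Gal4 DBD–ROR gamma + UAS-luc; 1 hr cmpd preincubation; Cu2+ induction 700 uM final; 20 hr ambient; luminescence.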
# IL1B secr inh – qHTS for Inhibitors of Inflammasome Signaling: IL-1-beta AlphaLISA Primary Screen; THP-1 LPS/ATP IL-1B secretion, AlphaLISA, 16 h; hits give low values; activity change, % at 57.5 µM; 360,000 compounds, 4.7% hits; AID 743279, 2014; in the data active = activity change below about -50%; inconclusive = mostly about -30% to -49%; note: % is set by controls: 0 for no effect and ±100 for the full control effect
#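 THP-1 cells pretreated 1 hr with compounds (up to 57.5 uM final), then stimulated with LPS (250 ng/mL final) plus ATP (1.25 mM final); secreted IL-1B measured by AlphaLISA after 16 hr, decreased signal indicating inhibition.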
# VP16 counter – VP16 counterscreen qHTS for inhibitors of ROR gamma transcriptional activity; Drosophila S2 Gal4-VP16 UAS-luciferase, luminescence, 20 h; Potency, µM (series often up to 53.6 µM), for inactives: at the highest dose activity, negative = inhibition, actives largely listed as inhibitors; 310,000 compounds, 3.5% hits; AID 2546, 2010;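 note: Gal4-VP16 expression switched on by copper sulfate through the metallothionein promoter; potency is the fitted concentration of half-maximal effect; % is set by controls: 0 for no effect and ±100 for the full control effect; nearly all actives have a fitted effect of over 50% in size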
# MCF10A rerep – A quantitative high throughput screen for small molecules that induce DNA re-replication in MCF 10a normal breast cells | MCF 10A DNA re-replication, Hoechst nuclear intensity, 48 h | Potency, µM (series often up to 46.1 µM), without a hit: top-dose activity, positive = re-replication, hits mostly activators | 350,000 compounds, 2.9% hits; note: potency is the fitted concentration of half-maximal effect; % of control where 0% means no effect; nearly all actives have a fitted effect of over 50% in size
# SW480 rereplic – A quantitative high throughput screen for small molecules that induce DNA re-replication in SW480 colon adenocarcinoma cells | SW480 DNA re-replication, Hoechst DNA content imaging, 48 h | Potency, µM (titrated, usually from 46.1 µM), without a hit: at the highest dose re-replication activation, actives largely listed as activators | 340,000 compounds, 1.8% hits; note: potency is the fitted concentration of half-maximal effect; % of control where 0% means no effect; nearly all actives have a fitted effect of over 55% in size
#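 250 cells/well; 23 nL cpd via pin tool; 48 hr, 37 C, 5% CO2; Hoechst 40 min; imager read of total nuclear intensity, ex 405/em 500-530 nm.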
# Starred values were filed as active, the others as inactive; i = inactive; ? = inconclusive; nt = no result given; [ ] = another dose, or the depositor's remark. Unless noted, calls come from the whole dose curve; as a rule, active = well fitted curve in the direction sought with a large enough effect; inconclusive = small, poorly fitted or top-dose-only effect, or another doubt; inactive = no such curve, though single readings can be large; an effect the other way counts as inactive or inconclusive.
SMILES,RORg inh,IL1B secr inh,VP16 counter,MCF10A rerep,SW480 rereplic
CCOC(=O)c1cc(-c2ccccc2)nc2nc(N3CCCCC3)sc12,16.9%,14.6,-0.9%,9.2µM*,4.1%
Clc1ccccc1-c1nc(NCc2cccnc2)c2ccccc2n1,-31.0%,nt,-1.0%,nt,nt
Cc1nnc(N/N=C/C(C)c2ccccc2)[nH]c1=O (stereo not given),-28.0%,-99.8*,-0.9%,-1.4%,4.8%
S=c1[nH]nc(-c2cc(-c3ccccc3)n[nH]2)n1/N=C/c1cccc(Cl)c1,?,21.2,?,23.1µM*,?
N#C/C(=N\Nc1cccc2ccccc12)c1nnc2n1CCCCC2,?,26.6,3.16µM*,?,?
CCOC(=O)c1cnc2c(Cl)c(Cl)ccc2c1N1CCN(C)CC1,-15.0%,-50.1*,-6.5%,17.6%,-0.6%
COc1ccc2oc(C(=O)OCC(=O)N(C)CC(=O)Nc3ccc(F)cc3)c(C)c2c1,nt,-7.9,nt,-6.7%,-25.4%
O=[N+]([O-])c1ccccc1S(=O)(=O)NCC1CCC(CNCC2CCc3ccccc3C2)CC1 (stereo not given),?,nt,-3.7%,nt,nt
COc1ccc(OCC2Cc3c(-c4ccccc4)nc4c(c3CO2)CN(CCOc2ccccc2)CC4)cc1 (stereo not given),16.4%[10 µM],nt,-2.7%[10 µM],nt,nt
CN(c1ccccc1)S(=O)(=O)c1ccc(C(=O)N2CCc3ccccc3C2)cc1,?,19.2,3.2%,2.8%,7.3%
Cc1c(Cl)cccc1Nc1nc(NCCO)c2ccccc2n1,nt,-108.3*,nt,14.3%,-5.4%
COc1cccc([C@@H]2Oc3ccc(OC)cc3C[C@H]2OC(=O)NS(=O)(=O)c2ccc(F)cc2)c1,29.9%,nt,1.1%,nt,nt
COc1cc(C(=O)NC(=S)Nc2ccccc2[N+](=O)[O-])cc(OC)c1OC,5.62µM*,-19.7,?,24.3%,-15.3%
O=C(Cn1cnc2c(OCc3ccccc3)ncnc21)NCc1ccccc1,nt,61.3,nt,?,14.6µM*
N#C/C(=C\c1ccc(O)c(O)c1)C(=O)NCCc1ccccc1,nt,34.1,nt,-10.4%,-8.9%
COc1ccc(C#Cc2c(-c3ccsc3)oc3ccc(N4CCOCC4)cc23)cc1,nt,-8.3,nt,16.4µM*,5.3%
Cn1cccc1C(=O)N1CCC[C@@]2(CCN(c3cccc(-c4ccccc4)c3)C2)C1,14.8%,nt,24.2%,nt,nt
CN1CCN(c2nc(-c3cccnc3)nc3ccccc23)CC1,-12.3%,?,-26.0%,26.5%,?
O=C(NNC(=S)NC(=O)c1cccc([N+](=O)[O-])c1)c1ccc(O)cc1,12.6µM*,15.3,12.6µM*,16.5%,-0.9%
CC(=O)N(C)c1ccc(OCC(O)Cn2c3ccc(Cl)cc3c3cc(Cl)ccc32)cc1 (stereo not given),20µM*,-74.1*,4.2%[0.365 µM],?,?
CC(O)CCCCn1c(=O)c2c(ncn2C)n(C)c1=O (stereo not given),9.0%,nt,-4.1%,2.3%,-2.7%
CCC(C)[C@H](NC(=O)C1CC(=O)N(c2ccc3c(c2)OCO3)C1)C(=O)NC1CCCCC1 (stereo not given in full),0.6%,16.4,-10.7%,-5.3%,-28.3%
CC(OC(=O)c1snc(C(=O)NC2CCCCC2)c1N)C(=O)NC(C)(C)C (stereo not given),?,0.0,?,3.3%,-1.3%[9.22 µM]
CCOc1cc2[nH]c(=S)n(C3CC3)c(=O)c2cc1OCC,4.47µM*,28.6,15.8µM*,2.4%,-5.9%
O=C(O)CCn1cc(/C=C\C(=O)c2ccc(Cl)cc2)c(-c2cccc(Br)c2)n1,?,-93.0*,?,11.6µM*,-3.3%
SMILES,RORg inh,IL1B secr inh,VP16 counter,MCF10A rerep,SW480 rereplic
CCOC(=O)C(NC(=O)c1ccc(F)cc1)(Nc1sc2c(c1C(N)=O)CCC2)C(F)(F)F (stereo not given),-11.3%,-8.5,-4.3%,-2.4%,-3.7%
Cc1sc2ncnc(NCc3ccco3)c2c1C,18.9%,-59.1*,20µM*,-2.8%,0.6%
CN(Cc1cn(C)nc1-c1ccc(Oc2ccccc2)cc1)Cc1cnc2ccccn12,10µM*,-5.5,?,23.1µM*,-3.5%
COC(=O)c1ccc2nc(-c3ccco3)c(Cc3ccccc3C(F)(F)F)n2c1,nt,18.4,nt,nt,nt
Cc1cc[n+](CC[n+]2ccc(C)cc2)cc1,nt,38.8,nt,-1.0%,-6.0%
O=C(COc1ccc(Cl)cc1Cl)N/N=C/CCc1ccccc1,-30.6%,-3.5,-2.6%,-8.3%,-1.6%
CCc1n[n+](CC(=O)c2ccccc2)c(N)s1,2.82µM*,14.8,2.24µM*,0.1%,-8.5%
CC1CC(C)CN(Cc2nc(N)nc(Nc3ccc4ccccc4c3)n2)C1 (stereo not given),-12.2%[0.365 µM],?,nt,5.8µM*,9.2µM*
COc1ccc2[nH]cc(CCNC(=S)NC3CCCC3)c2c1,10µM*,18.1,?,3.4%,-9.3%
Cc1ccc2c(CNCc3ccccc3)cc(=O)oc2c1,0.5%,26.4,-8.2%,11.6µM*,8.2µM*
COc1cccc(-c2cc3nc(C)c(C)c(N4CCN(C(=O)c5ccoc5)CC4)n3n2)c1,nt,1.3,nt,nt,nt
CCCCN1CCC[C@@H]1CNC(=O)c1cc(C#N)c2ccccc2c1OC,16.5%,nt,-1.2%,nt,nt
Cc1nnc(NC(=O)CSc2nnc(-c3ccco3)o2)s1,1.58µM*,2.6,5.01µM*,1.5%,3.6%
Cc1cc(C)c(S(=O)(=O)Nc2cccc3nsnc23)c(C)c1,5.4%,-17.0,-4.8%,?,0.6%
CCOC(=O)Cc1csc(NC(=S)NC(=O)c2ccccc2Br)n1,5.62µM*,19.1,3.98µM*,4.7%,2.9%
COc1cc2c(cc1OC)C(c1cccs1)N(C(=O)c1cccnc1)CC2 (stereo not given),11.5%,49.5,7.3%,?,5.17µM*
COc1cc2c(cc1OC)-c1nnnn1C(C)(C)C2,-2.6%[0.365 µM],0.0,nt,-0.8%,-1.8%
CCCC(=O)NC1=C(Cl)C(=O)c2ccccc2C1=O,nt,-100.9*,nt,?,6.51µM*
O=C(Nc1cccc(Cl)c1)c1ccc2c(=O)n3c(nc2c1)CCCCC3,25.7%,-73.9*,0.2%,16.6%,-0.6%
Clc1ccc2ncnc(NCc3ccc4c(c3)OCO4)c2c1,?,nt,7.94µM*,nt,nt
CCc1c(C)nc2c(-c3ccccc3OC)c(C)[nH]n2c1=O,1.2%,-12.0,3.8%,-1.2%,-7.0%
O=C(NNC(=O)c1ccc(Cl)c(Cl)c1)c1ccncc1,nt,-0.2,nt,0.0%,-102.6%
CC(=O)c1cccc(NS(=O)(=O)c2ccc(C(=O)Nc3ccccc3)cc2)c1,?,-12.0,10µM*,0.5%,4.6%
CC(=O)Nc1ccc(OCC(O)Cn2c(C)nc3ccccc32)cc1 (stereo not given),?,13.4,7.94µM*,24.8%,1.0%

# Screens as filed in PubChem BioAssay.
